Most compounds without a hit are left out; they make up all but 7.7% or so of the library.
HCMV antiviral – inhibitors of human cytomegalovirus; HFF cells, HCMV-luciferase reporter, 72 h; hits give low values; activity change, negative = inhibition, % at 57.5 µM; 410,000 compounds, 4.5% hits; in the data active = activity change below about -60%; inconclusive = no clear call, values can overlap the other calls; inactive = above about -39%
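HFF cells seeded 16 h at 37C, treated with compounds, infected with luciferase-reporter HCMV at MOI 1 PFU/cell; luciferase read at 72 h post infection, normalized to buffer-only and Salinomycin controls.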
RE007 growth inh – less growth of the S. pombe RE007 Vpr strain; Potency, µM (titrated, usually from 92.2 µM), for the others: at the top dose activity change, negative = less growth, usual class: inhibitors; 360,000 compounds, 0.21% hits; S. pombe RE007 Vpr strain, BacTiter-Glo ATP luminescence, 24 h; active = well fitted falling curve with a large enough effect; inconclusive = small, poorly fitted or top-dose-only effect; inactive = no such curve, though single readings can be large or run the other way; note: potency is the fitted concentration of half-maximal effect; nearly all actives have a fitted effect of over 50% in size
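Fission yeast strain RE007, carrying one chromosomally integrated HIV-1 vpr copy, was seeded at OD 0.01 in PMG+AL medium with 23 nL pinned compound. After 24 h at 30 °C and 99% humidity, viability was read by BacTiter-Glo luminescence.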
Tb PYK inh – blocks Trypanosoma brucei pyruvate kinase; Q57TT1; TbPYK enzyme, Kinase-Glo Plus ATP luminescence, 45 min; AID 624173; Potency, µM (highest dose often 76.8 µM), for the others: top-dose activity, negative = inhibition, actives largely listed as inhibitors; 410,000 compounds, 0.12% hits; note: potency is the fitted concentration of half-maximal effect; nearly all actives have a fitted effect of over 50% in size
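Luminescence from Kinase-Glo Plus, added after a 45-minute room-temperature reaction, served as the end-point read-out. The enzyme and substrate were preincubated with compound before ADP (130 uM final) initiated turnover. Concentration-effect curves came from normalized qHTS data.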
Sm TGR inh – S. mansoni TGR enzyme inhibition | Potency, µM (top dose mostly 114 µM), for inactives: at the highest dose activity change, negative = inhibition, usual class: inhibitors | 360,000 compounds, 3% hits | Q962Y6 | purified TGR, DTNB reduction, TNB absorbance 405 nm | AID 485364; note: potency is the fitted concentration of half-maximal effect; nearly all actives have a fitted effect of over 60% in size
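Kinetic colorimetric format: TGR-catalysed, NADPH-driven DTNB reduction monitored via TNB absorbance. Enzyme dispensed at 20 nM; compound exposure 15 min at room temperature before reaction start.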
FMDV inh – blocks foot and mouth disease virus. FMDV antiviral cell-based qHTS. Potency, µM (doses to about 57.9 µM), for inactives: top-dose activity change, negative = inhibition, actives largely listed as inhibitors. 410,000 compounds, 1.2% hits. AID 1159524; calls by dose curve; tested in HEK293T cells; note: read-out not given here; potency is the fitted concentration of half-maximal effect; nearly all actives have a fitted effect of over 45% in size
FBPA Giardia inh – Giardia lamblia aldolase inhibition; Potency, µM (titrated, usually from 59.6 µM), for inactives: top-dose activity, negative = inhibition, usual class: inhibitors; purified Giardia FBPA; A8B2U2; 290,000 compounds, 0.71% hits; note: potency is the fitted concentration of half-maximal effect; nearly all actives have a fitted effect of over 55% in size
Target sequence (A8B2U2 whole entry, looked up): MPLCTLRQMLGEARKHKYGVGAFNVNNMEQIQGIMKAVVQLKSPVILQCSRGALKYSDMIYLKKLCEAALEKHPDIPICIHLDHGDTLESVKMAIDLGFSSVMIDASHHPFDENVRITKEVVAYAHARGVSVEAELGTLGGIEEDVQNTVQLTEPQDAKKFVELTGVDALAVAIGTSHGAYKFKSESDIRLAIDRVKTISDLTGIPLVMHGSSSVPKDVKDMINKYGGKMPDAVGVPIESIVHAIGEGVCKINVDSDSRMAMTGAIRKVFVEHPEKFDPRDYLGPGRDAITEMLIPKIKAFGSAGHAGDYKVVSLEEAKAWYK
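Giardia FBPA (40 nM reagent) was preincubated 10 min at RT with compound (up to 57.5 uM final), then substrate plus GAPDH/TPI/NAD/arsenate coupling system with diaphorase/resazurin was added; resorufin fluorescence (525/598 nm) was read after 20 min.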
The depositor's hits bear a star; u = inconclusive; x = no result shown; + = active, no number; ! = not confirmed by another sample; [ ] = dose if it differs, or a comment. Unless noted, calls come from the whole dose curve; as a rule, active = well fitted curve in the direction sought with a large enough effect; inconclusive = small, poorly fitted or top-dose-only effect, or another doubt; inactive = no such curve, though single readings can be large; an effect the other way counts as inactive or inconclusive. % is set by controls: 0 for no effect and ±100 for the full control effect.

SMILES	HCMV antiviral	RE007 growth inh	Tb PYK inh	Sm TGR inh	FMDV inh	FBPA Giardia inh
COc1ccc(C(=O)Nc2ccccc2Cc2ccccc2)c(OC)c1	-71*	17%	-9%	0%	-4%	0%
CC(=O)Nc1ccc(NC(=O)C(NC(=O)C2CCC(C)CC2)C(C)C)cc1 (stereo not given)	14	x	-9%	-1%	-1%	x
Oc1ccc(Br)cc1CN1CCN(c2ccccc2)CC1	u	-20%	-4%	3%	6%	4%
O=C(O)c1ccccc1N/N=C\c1ccnc2ccccc12	u	-11%	-9%	0%	10µM*	-2%
COc1cc2c(cc1OC)C1O[C@](c3ccsc3)(C2)Oc2c1c(=O)oc1ccc(F)cc21	x	x	x	u	x	2%[12.9 µM]
CN1C(=O)Cc2cc(S(=O)(=O)N3CCN(c4ccc(Cl)cc4)CC3)ccc21	+!	14%	3%	-2%	-18%	x
O=C(c1ccccc1)c1c2c(cc3sc4ccccc4[n+]13)-c1cccc3cccc-2c13	-103*	9%	-4%	-14%	40µM*	-10%
COC(=O)c1c(NC(=O)C2c3ccccc3Oc3ccccc32)sc2c1CCC(C(C)(C)C)C2 (stereo not given)	9	x	2%	0%	0%	x
Cc1cc(C)nc(SC2=CS(=O)(=O)c3ccccc32)n1	-6	14%	1%	-23%	u	-1%
COc1ccc(/C=C2\SC(=S)N(C(Cc3ccccc3)C(=O)O)C2=O)cc1 (stereo not given)	8	11%	-3%	7%	-20%	21%
O=C(C=Cc1ccco1)c1cc(Cl)ccc1O	-33	u	-1%	x	u	x
CC(C)n1c(-c2ccc(C(C)(C)C)cc2)n[nH]c1=S	-72*	-7%	u	1%	u	-1%
Cc1ccccc1-c1nnc(CN2CCN(c3cc(Cl)ccc3C)CC2)o1	15	x	4%	2%	-17%	x
COc1ccc(OC)c(S(=O)(=O)Nc2cccc3ccc(O)cc23)c1	-62*	12%	-20%	x	11%	x
COc1ccc(S(=O)(=O)Nc2ccc(C)cc2)cc1N(C)S(=O)(=O)c1ccc(Cl)cc1	-99*	4%	3%	34%	x	16%
CCc1ccccc1NC(=O)Nc1cc(C(=O)NCc2ccc(C)cc2)ccc1N1CCCC1	14	x	-2%	2%	5%	x
CCOC(=O)c1csc(NC(=O)c2ccc(OCC)cc2)n1	-61*	4%	5%	7%	u	0%
CCn1c(C)nc2cc(NC(=O)Nc3cccc(C(C)=O)c3)ccc21	-67*	-18%	-2%	-1%	28%	-1%
COc1cccc2oc(-c3ccc(O)cc3)cc(=O)c12	x	x	x	x	x	-2%
CCOC(=O)N1CCC(Nc2ncnc3c2cnn3-c2ccc(C)cc2C)CC1	-93*	4%	5%	-1%	u	5%
N#CC1(NC(=O)CSc2nc3ccccc3s2)CCCCC1	-11	8%	-3%	-1%	17%	x
CCCSc1ncc(Cl)c(C(=O)Nc2ccc(S(=O)(=O)N3CCCCC3C)cc2)n1 (stereo not given)	-15	x	0%	u	3%	x
O=C1c2cccc3c(O)ccc(c23)C(=O)N1Cc1ccco1	-25	3%	-6%	6.3µM*	0%	u
COc1ccc(C(=O)NCc2oc(-c3ccccc3)cc2C(=O)O)cc1	-86*	0%	-6%	u	7%	15%
COc1ccc(-c2cc(C(F)F)n3ncc(C(=O)Nc4cc(OC)ccc4OC)c3n2)cc1	-9	x	-5%	1%	0%	x
SMILES	HCMV antiviral	RE007 growth inh	Tb PYK inh	Sm TGR inh	FMDV inh	FBPA Giardia inh
O=C(CSc1nnc(-c2ccccc2Br)n1-c1ccccc1)c1ccc(F)cc1	-31	x	-14%	-3%	-10%	x
CC[C@H](C)/C=C(C)/C=C/C1=CC2=CC(=O)[C@]3(C)OC(=O)[C@@H](C(C)=O)[C@@H]3C2=CO1	20	13%	1%	14µM*	-21%	-21%
Cc1ccc(NC(=O)c2ccc(F)cc2)cc1S(=O)(=O)N1CCCCCC1	-78*	2%	-1%	6%	u	-12%
CC(=O)c1ccc(-c2ccccc2C2=CC(=O)CC(C)(C)C2=O)cc1	-18	x	x	x	x	x
C/C(=N\NC(=O)C(C)n1nc(C)c([N+](=O)[O-])c1C)c1ccccc1O (stereo not given)	-101*	3%	u	3%	-14%	u
COC(=O)c1cc2sccc2n1CC(=O)Nc1ccc(C)cc1C	-6	x	-4%	0%	-1%	x
COc1ccc(S(=O)(=O)N(CC(=O)NCCc2ccccc2)c2ccc(Cl)cc2)cc1	17	x	0%	-8%	-3%	x
O/N=C/c1cc(Br)ccc1OCc1ccc(F)cc1	-21	35µM*	2%	x	-9%	x
Cc1ccccc1NC(=O)CSc1nc2ccccc2c2nc(CCn3c(C)nc4ccccc43)nn12	-4	x	0%	-5%	u	x
Cc1ccc(NC(=O)c2ccc(CNS(=O)(=O)c3ccc4c(c3)C(C)(C)C(=O)N4C)cc2)cc1F	-32	x	3%	-1%	25µM*	x
Cn1ccc2cc(S(=O)(=O)N3CCCN(C(=O)Nc4ccc(Br)cc4)CC3)ccc21	-3	x	4%	-10%	1%	x
Cc1ccc(NS(=O)(=O)c2cc(Br)cnc2N)c(Cl)c1	-15	-12%	-3%	-1%	5%	0%
C#CCN1CC(COc2ccccc2)Oc2cccc(Oc3ccc(OC)cc3)c2S1(=O)=O (stereo not given)	-20	x	x	x	x	x
C[C@H]1[C@@H](NS(=O)(=O)c2ccccc2)CC[C@@]23CCCN2C(=O)CCC[C@@H]13	-16	x	x	x	x	x
Cc1nc2ccc(NC(=O)c3ccc(C)c(S(=O)(=O)N4CCOCC4)c3)cc2s1	-72*	16%	-8%	-10%	u	x
CCn1c(C)c(C)c2cc(C(=O)NCc3ccc(OC(C)C)cc3)ccc21	u	x	0%[15.4 µM]	-8%	11%	x
Cc1ccc(N2C(=O)c3ccc(C(=O)N4CCN(c5ccc(C)c(C)c5)CC4)cc3C2=O)cc1	-70*	-2%	-2%	-4%	-16%	1%
Cc1ccc(-n2c(SCC(=O)O)nc3sc4c(c3c2=O)CCCC4)cc1	42	16%	3%	-3%[57.1 µM]	-8%	13%
CNS(=O)(=O)c1cc(-c2nnc(Nc3cc(C)ccc3C)c3ccccc23)ccc1C	-78*	x	-1%	1%	9%	x
